Hit rate of the full screen: of about 53,000 sequences, about 3,700 (7%) were called active.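 Rule for the calls: active = gene knockdowns whose robust z-score for IL-1 alpha signal is at least 2 or at most -2, so actives lie on both sides; inactive = the rest.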 The entries come from a sample that favours actives as a whole.
assay: Components of the Cytosolic LPS Sensing Pathway: Gene Identification via Genome-wide siRNA Screen; details: RAW264.7 macrophages, IL-1a HTRF, actives lie on both sides, screened at 100 nM (by protocol), cells primed 5 h with Pam3CSK4 first;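 note: robust z of the log signal after scaling to non-targeting control siRNA wells of the plate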
Procedure, shortened: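 Supernatant IL-1a by HTRF from RAW264.7 cells primed with Pam3CSK4 (5 hours) and transfected with LipidA (24 hour) after 48h siRNA knockdown at 100 nM; cell viability checked with CellTiter-Glo.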

| Sequence | z-score |
| --- | --- |
| GGAGGUUUUUUUGUUUUGUTT against Serpinb13 | -0.614 (inactive) |
| GCGGCUACGUGUUUGACUATT against Csnk1g2 | -0.735 (inactive) |
| CGAGCCAUACCUUCAACUGTT against Ncoa2 | -0.815 (inactive) |
| GGUUUUUGUGGAAAUGUGGTT against Smpd4 | -2.58 (active) |
| AGUGCUCAUUAACUGUCGCTT against Snrpd2 | -2.75 (active) |
| CCAGCAUCUACUGUCUGACTT against Sstr1 | 4.2 (active) |
| GGCAAUGUCUUUAAAAUACTT against Txndc8 | -0.724 (inactive) |
| GGUGCUUCUCUAAGAUAAUTT against Ddias | 0.776 (inactive) |
| GGAGAAGAACGAGAAACGUTT against Nyap2 | 0.904 (inactive) |
| GGAGUGUUUUACCUCUUUCTT against Nudt13 | 0.911 (inactive) |
| GCAGUUGCGUUCUAUUGAATT against Ccdc86 | 0.179 (inactive) |
| CCACCUUUAUUCAAAAUCGTT against Mmp20 | -0.451 (inactive) |
| GGAUAUUCAUGUUUCAUUGTT against Vipr2 | 0.836 (inactive) |
| GGCAUUUCAUGUAGCUAAATT against Spata18 | 2.04 (active) |
| CCAUGUGACAGCAUUGUUGTT against Axin1 | 0.754 (inactive) |
| GGCAUCUUUUGAAACAAUATT against Ubxn8 | -1.04 (inactive) |
| GGAUCACAUGAAAGGAUUATT against Dclre1c | -0.242 (inactive) |
| GGACCAUUAAACUAAAUGGTT against Tpte | -0.592 (inactive) |
| GCUUGAUGACUACCACUGATT against Rrp36 | 0.496 (inactive) |
| GGGAUUGUGAAUUUCAUGUTT against Gca | 1.3 (inactive) |
| CGGCGGUGUGUUGUUUUAGTT against Hmces | 0.36 (inactive) |
| GGCUAGCAUUAGCCACAGATT against Enpp3 | -2.33 (active) |
| GGACACCUCGAGAUUCUCUTT against Actl11 | -0.186 (inactive) |
| GCCUAAGCCUACCAAACGATT against Ints3 | 0.0965 (inactive) |
| CGGAUGCGACAAAAAUCACTT against Il4 | 1.77 (inactive) |
| GGACAAGAAUAAGUACAACTT against Rpl5 | -0.918 (inactive) |
| GGAUGAGAGUAAGAUCUCGTT against Vipr2 | -0.296 (inactive) |
| GGCGAGUUUUCCUCUUCAGTT against Sync | 1.08 (inactive) |
| GGCUGGAGCCUCAAAUAUCTT against Rapsn | -0.574 (inactive) |
| GGGACAAGUGGUUGAAACCTT against Prmt8 | -2.01 (active) |

Reference: PubChem BioAssay AID1508600 (Functional Genomics Laboratory (NCATS/FGL), 2020)
